Potency, activity, negative = inhibition and activity change, negative = inhibition data for eight compounds are collected here from PubChem BioAssay (NCATS).

The target of experiment [1] is Lysosomal acid glucosylceramidase (Homo sapiens) (UniProt P04062). Kind of experiment: Glucocerebrosidase-p2 (AID 348; in the data active = potency below about 10 µM; note: potency is the fitted concentration of half-maximal effect). The note with it: purified GBA, blue fluorogenic substrate, 40 min. In short, it runs like this:
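Compounds titrated from 0.6 nM upwards against 0.2 nM enzyme in pH 5.9 citric acid/KH2PO4, taurocholate, tween-20; blue fluorogenic substrate 80 uM, 40 min room temperature, stopped and read Ex 365/Em 440 for AC50.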

Experiment [2] concerns the target Cytochrome P450 1A2 (Homo sapiens) (UniProt P05177). Kind of experiment: p450-cyp1a2 (AID 410; calls by dose curve; note: potency is the fitted concentration of half-maximal effect). The note with it: recombinant CYP1A2, luciferin-ME demethylation, luminescence; series mostly up to 11.4 µM. The method, boiled down:
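20nM CYP1A2 with 100uM Luciferin-ME (at Km) in 100mM KPO4; compound preincubated 10 min, NADPH regeneration added, 60 min at room temperature. Luciferin quantified by luminescence after detection reagent; normalized to 57 uM furafylline.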

Experiment [3] is described as follows: Stat Signaling Pathway (AID 446).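 Note: ME-180 cervical cancer cells given 40 pM IL-6 alongside compound; SIE-controlled beta-lactamase reporter measured as 460/530 nm FRET emission ratio; % is set by controls: 0 for no effect and ±100 for the full control effect.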 The note with it: ME-180 SIE beta-lactamase reporter, IL-6 stimulated, 5 h; at 7.69 µM (top of the series) unless noted. In short, it runs like this:
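Reporter line: ME-180 cervical carcinoma, SIE-beta-lactamase. Treatment: compound with 40 pM IL-6, 5 hrs, 37 C, in low-serum OPTI-MEM with 10 mM HEPES pH 7.3. Detection: 460/530 nm fluorescence.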

For experiment [4], the target named is Glucocorticoid receptor (Homo sapiens) (UniProt P04150). Kind of experiment: GR-GFP Redistribution (AID 450;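 active = compounds whose dose series gives a full or clear partial fitted curve of increased nuclear translocation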; note: potency is the fitted concentration of half-maximal effect). The note with it: U2OS GR-GFP nuclear translocation, laser cytometry, 2 h.
Chain of Glucocorticoid receptor (Homo sapiens) (P04150 whole entry, looked up): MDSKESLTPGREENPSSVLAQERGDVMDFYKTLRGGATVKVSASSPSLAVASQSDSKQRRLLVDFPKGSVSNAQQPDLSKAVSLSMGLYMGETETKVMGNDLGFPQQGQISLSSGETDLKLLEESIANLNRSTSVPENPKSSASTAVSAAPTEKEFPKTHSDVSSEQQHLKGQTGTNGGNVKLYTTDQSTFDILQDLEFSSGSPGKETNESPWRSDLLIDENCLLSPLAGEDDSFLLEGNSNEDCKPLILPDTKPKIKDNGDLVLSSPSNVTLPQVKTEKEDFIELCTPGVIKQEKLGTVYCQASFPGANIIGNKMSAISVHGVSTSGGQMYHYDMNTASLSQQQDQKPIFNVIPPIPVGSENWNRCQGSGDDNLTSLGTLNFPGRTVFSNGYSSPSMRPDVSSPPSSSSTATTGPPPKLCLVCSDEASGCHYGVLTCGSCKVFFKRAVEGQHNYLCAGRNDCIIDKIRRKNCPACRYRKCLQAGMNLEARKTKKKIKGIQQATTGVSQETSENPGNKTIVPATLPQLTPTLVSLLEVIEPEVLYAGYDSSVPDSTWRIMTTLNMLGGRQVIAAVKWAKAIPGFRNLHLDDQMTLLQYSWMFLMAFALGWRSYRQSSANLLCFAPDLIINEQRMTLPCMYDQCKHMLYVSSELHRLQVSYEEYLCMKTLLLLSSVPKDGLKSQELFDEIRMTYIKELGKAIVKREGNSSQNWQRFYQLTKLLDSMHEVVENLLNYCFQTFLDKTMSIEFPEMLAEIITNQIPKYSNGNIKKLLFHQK
Experiment [5] has the same target. Briefly: GR-EFC Redistribution (AID 451; calls by dose curve; note: potency is the fitted concentration of half-maximal effect). The note with it: CHO-K1 GR-EFC translocation, beta-gal luminescence, 2 h. In short, it runs like this:
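CHO-K1 cells stably expressing nuclear-localized β-gal enzyme acceptor and GR fused C-terminally to the enzyme donor fragment; ligand-driven nuclear translocation restores β-gal by complementation. Compounds titrated up to 46 uM final, 2 h at 37 °C; luminescence read.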

In experiment [6] the target is Mitogen-activated protein kinase 10 (Mus musculus) (UniProt Q61831). Briefly: JNK3 AlphaScreen Assay (AID 530).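 Note: kinase came from lysate of stimulated human HepG2 cells; signal reports phosphorylation of biotinylated GST-cJun 1-79 at Ser73 with 10 µM ATP; % is set by controls: 0 for no effect and ±100 for the full control effect.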 The note with it: JNK3 lysate, c-Jun phosphorylation; series mostly up to 11.4 µM. In short, it runs like this: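 Inhibitors reduce antibody binding to phosphorylated biotin-cJun, lowering AlphaScreen luminescence. Lysates from HepG2 cells pre-activated by IL-1beta plus TNF-alpha supplied JNK3; compounds were titrated.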

For experiment [7], the target named is 3',5'-cyclic-AMP phosphodiesterase 4B (Homo sapiens) (UniProt Q07343). Kind of experiment: qHTS Assay for Inhibitors of PDE-IV (AID 607; active = well fitted activation curve with a large enough effect in the main read-out, with a control signal flat, not every such curve was filed as active; note: % of control where 0% means no effect). The note with it: HEK293 ACTOne CNG channel cells, membrane potential fluorescence; series mostly up to 22.9 µM. In short, it runs like this: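 Cell-based read-out of cAMP via a modified cyclic nucleotide-gated channel and membrane potential dye (535/590 nm) in HEK293 cells expressing PDE4 endogenously. Compounds tested up to 22.9 uM final; 100 uM RO 20-1724 reference.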
Chain of 3',5'-cyclic-AMP phosphodiesterase 4B (Homo sapiens) (Q07343 whole entry, looked up): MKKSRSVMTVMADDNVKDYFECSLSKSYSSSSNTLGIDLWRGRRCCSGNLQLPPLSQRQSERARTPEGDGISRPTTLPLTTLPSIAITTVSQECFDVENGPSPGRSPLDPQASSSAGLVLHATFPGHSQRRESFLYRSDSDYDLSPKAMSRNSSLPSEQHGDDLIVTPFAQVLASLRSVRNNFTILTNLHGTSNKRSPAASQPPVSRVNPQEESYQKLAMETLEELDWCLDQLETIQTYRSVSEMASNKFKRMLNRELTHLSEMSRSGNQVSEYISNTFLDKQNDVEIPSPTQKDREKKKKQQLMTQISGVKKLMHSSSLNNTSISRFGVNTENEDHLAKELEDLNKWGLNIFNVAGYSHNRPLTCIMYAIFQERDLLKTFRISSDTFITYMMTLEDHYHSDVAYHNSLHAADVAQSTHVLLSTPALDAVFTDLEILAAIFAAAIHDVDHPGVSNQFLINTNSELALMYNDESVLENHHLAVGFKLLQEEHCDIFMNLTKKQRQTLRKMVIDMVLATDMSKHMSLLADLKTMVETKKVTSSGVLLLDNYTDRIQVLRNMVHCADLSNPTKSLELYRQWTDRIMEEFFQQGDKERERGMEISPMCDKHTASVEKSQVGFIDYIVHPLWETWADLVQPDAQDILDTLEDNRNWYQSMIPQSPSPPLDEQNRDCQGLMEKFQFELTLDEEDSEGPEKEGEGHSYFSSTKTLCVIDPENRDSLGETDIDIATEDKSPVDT
Background: In qHTS, concentration-response curves come from the screen itself.

Experiment [8] has as its target Cytochrome P450 2D6 (Homo sapiens) (UniProt P10635). Kind of experiment: qHTS Assay for Inhibitors and Substrates of Cytochrome P450 2D6 (AID 891; active = well fitted curve in the direction sought with a large enough effect; an effect the other way counts as inactive or inconclusive; note: potency is the fitted concentration of half-maximal effect; nearly all actives have a fitted effect of over 60% in size). The note with it: recombinant CYP2D6, luciferin-ME EGE luminescence; series mostly up to 11.4 µM. The method, boiled down: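 Human CYP2D6 (5 nM) with 30 uM Luciferin-ME EGE (at Km) in 100 mM KPO4, compound preincubated 10 min, then NADPH regeneration system for 60 min at room temperature. Luciferin read by luminescence; normalized to 1.43 uM quinidine.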

Experiment [9] in a line: NFAT Signaling Pathway (AID 444).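 Note: carbachol stimulus at about its EC50 of 1 µM final; % is set by controls: 0 for no effect and ±100 for the full control effect.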 The note with it: Jurkat NFAT-bla M1, carbachol, beta-lactamase ratio, 5 h; at 7.69 µM (top of the series) unless noted. In short, it runs like this:
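Jurkat cells carrying an NFAT-driven β-lactamase reporter and co-transfected muscarinic M1 receptor were treated with compound plus carbachol (1 uM final, an EC50 level) for 5 h at 37 °C. CCF4 loading followed for 1 h at RT; 460/530 nm ratio gave %activity.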

Experiment [10] deals with Cytochrome P450 2C9 (Homo sapiens) (UniProt P11712). Kind of experiment: qHTS Assay for Inhibitors and Substrates of Cytochrome P450 2C9 (AID 883; active = well fitted curve in the direction sought with a large enough effect; an effect the other way counts as inactive or inconclusive; note: nearly all actives have a fitted effect of over 60% in size; note: potency is the fitted concentration of half-maximal effect; for activity change, negative = inhibition: % is set by controls: 0 for no effect and ±100 for the full control effect). The note with it: recombinant CYP2C9, luciferin-H luminescence, 60 min; series mostly up to 11.4 µM. The method, boiled down: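 CYP2C9 deoxyluciferin hydroxylation, 37C, 60 min with NADPH regeneration; 10nM enzyme, 100uM Luciferin-H (KM). Glo detection reagent stopped reaction; luminescence normalized to sulphaphenazole (57uM) full inhibition.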
Chain of Cytochrome P450 2C9 (Homo sapiens) (P11712 whole entry, looked up): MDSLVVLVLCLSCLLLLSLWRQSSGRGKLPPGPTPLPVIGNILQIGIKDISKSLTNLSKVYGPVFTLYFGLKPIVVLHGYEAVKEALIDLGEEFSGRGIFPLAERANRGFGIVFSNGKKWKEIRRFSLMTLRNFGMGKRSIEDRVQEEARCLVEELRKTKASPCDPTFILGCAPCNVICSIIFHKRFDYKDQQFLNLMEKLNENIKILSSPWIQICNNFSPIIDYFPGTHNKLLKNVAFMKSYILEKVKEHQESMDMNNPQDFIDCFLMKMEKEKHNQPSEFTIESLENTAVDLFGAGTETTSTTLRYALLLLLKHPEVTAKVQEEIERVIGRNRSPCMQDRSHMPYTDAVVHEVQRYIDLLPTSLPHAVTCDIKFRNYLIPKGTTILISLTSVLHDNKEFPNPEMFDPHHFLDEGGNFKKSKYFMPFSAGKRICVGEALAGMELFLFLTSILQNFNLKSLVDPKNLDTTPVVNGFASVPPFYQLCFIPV

Experiment [11] has as its target Cytochrome P450 2C19 (Homo sapiens) (UniProt P33261). Kind of experiment: qHTS Assay for Inhibitors and Substrates of Cytochrome P450 2C19 (AID 899; active = well fitted curve in the direction sought with a large enough effect; an effect the other way counts as inactive or inconclusive; note: nearly all actives have a fitted effect of over 60% in size; note: potency is the fitted concentration of half-maximal effect). The note with it: recombinant CYP2C19, luciferin-H EGE luminescence; series mostly up to 11.4 µM. In short, it runs like this:
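In 50mM KPO4, the reaction held 5nM enzyme and KM-level (10uM) Luciferin-H EGE; it ran 60 min at 37C after NADPH regeneration and a 10 min compound preincubation. Luminescence values were scaled to 57uM ketoconazole as complete inhibition.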

For experiment [12], the target named is Cytochrome P450 3A4 (Homo sapiens) (UniProt P08684). Kind of experiment: qHTS Assay for Inhibitors and Substrates of Cytochrome P450 3A4 (AID 884; active = well fitted curve in the direction sought with a large enough effect; an effect the other way counts as inactive or inconclusive; note: nearly all actives have a fitted effect of over 50% in size; note: potency is the fitted concentration of half-maximal effect). The note with it: recombinant CYP3A4, Luciferin-PPXE luminescence; series mostly up to 57.1 µM. In short, it runs like this: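 20 nM human CYP3A4 with 25 uM Luciferin-PPXE (at KM) in 200 mM KPO4, preincubated 10 min with compound; NADPH regeneration started a 60 min RT reaction. Luciferin detected by luminescence, normalized to 57 uM ketoconazole as full inhibition.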
Chain of Cytochrome P450 3A4 (Homo sapiens) (P08684 whole entry, looked up): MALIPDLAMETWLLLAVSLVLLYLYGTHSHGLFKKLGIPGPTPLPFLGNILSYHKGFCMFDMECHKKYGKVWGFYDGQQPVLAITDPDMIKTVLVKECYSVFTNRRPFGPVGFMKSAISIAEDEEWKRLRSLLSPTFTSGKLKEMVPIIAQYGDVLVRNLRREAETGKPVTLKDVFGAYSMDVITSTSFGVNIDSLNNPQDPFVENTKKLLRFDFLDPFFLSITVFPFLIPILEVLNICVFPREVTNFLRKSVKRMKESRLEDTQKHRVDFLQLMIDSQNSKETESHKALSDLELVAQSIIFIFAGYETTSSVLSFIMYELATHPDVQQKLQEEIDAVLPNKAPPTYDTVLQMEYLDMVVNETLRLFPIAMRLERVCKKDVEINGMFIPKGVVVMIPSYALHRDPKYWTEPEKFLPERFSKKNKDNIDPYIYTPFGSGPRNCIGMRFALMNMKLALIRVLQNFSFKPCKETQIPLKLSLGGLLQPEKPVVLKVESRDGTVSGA

The target is the same in experiment [13]. Kind of experiment: qHTS Assay for Activators of Cytochrome P450 3A4 (AID 885; active = well fitted curve in the direction sought with a large enough effect; an effect the other way counts as inactive or inconclusive; note: nearly all actives have a fitted effect of over 65% in size). The note with it: recombinant CYP3A4, Luciferin-PPXE luminescence, 60 min; series mostly up to 11.4 µM. In short, it runs like this: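 Signal was normalized against complete inhibition by 57 uM ketoconazole. The reaction used 20nM CYP3A4 with 25uM Luciferin-PPXE, 10-min compound preincubation and a 60-min NADPH-supported step at RT.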

Structures are written as SMILES. Unmarked numbers belong to inactive results. Inconclusive results are not listed. Active and inactive are the calls of the source. Unless noted, calls come from the whole dose curve; as a rule, active = well fitted curve in either direction with a large enough effect (not every such curve was filed as active); inconclusive = small, poorly fitted or top-dose-only effect, or another doubt; inactive = flat fitted curve, though single readings scatter. Bounds are passed on as bounds.

Chain of Lysosomal acid glucosylceramidase (Homo sapiens) (P04062 whole entry, looked up): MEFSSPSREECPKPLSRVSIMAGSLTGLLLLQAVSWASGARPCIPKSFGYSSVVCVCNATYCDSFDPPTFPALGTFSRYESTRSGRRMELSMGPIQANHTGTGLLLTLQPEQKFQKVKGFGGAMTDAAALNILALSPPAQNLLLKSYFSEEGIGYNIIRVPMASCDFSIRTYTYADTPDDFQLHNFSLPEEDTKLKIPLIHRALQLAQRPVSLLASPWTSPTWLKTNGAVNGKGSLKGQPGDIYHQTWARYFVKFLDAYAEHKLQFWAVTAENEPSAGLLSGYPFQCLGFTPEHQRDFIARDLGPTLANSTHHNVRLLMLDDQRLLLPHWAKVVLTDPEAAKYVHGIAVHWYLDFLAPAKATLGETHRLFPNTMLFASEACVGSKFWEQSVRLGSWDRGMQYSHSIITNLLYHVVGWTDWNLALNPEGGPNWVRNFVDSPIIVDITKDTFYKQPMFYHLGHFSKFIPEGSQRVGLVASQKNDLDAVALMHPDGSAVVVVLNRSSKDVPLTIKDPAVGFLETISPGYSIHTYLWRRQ
Chain of Cytochrome P450 1A2 (Homo sapiens) (P05177 whole entry, looked up): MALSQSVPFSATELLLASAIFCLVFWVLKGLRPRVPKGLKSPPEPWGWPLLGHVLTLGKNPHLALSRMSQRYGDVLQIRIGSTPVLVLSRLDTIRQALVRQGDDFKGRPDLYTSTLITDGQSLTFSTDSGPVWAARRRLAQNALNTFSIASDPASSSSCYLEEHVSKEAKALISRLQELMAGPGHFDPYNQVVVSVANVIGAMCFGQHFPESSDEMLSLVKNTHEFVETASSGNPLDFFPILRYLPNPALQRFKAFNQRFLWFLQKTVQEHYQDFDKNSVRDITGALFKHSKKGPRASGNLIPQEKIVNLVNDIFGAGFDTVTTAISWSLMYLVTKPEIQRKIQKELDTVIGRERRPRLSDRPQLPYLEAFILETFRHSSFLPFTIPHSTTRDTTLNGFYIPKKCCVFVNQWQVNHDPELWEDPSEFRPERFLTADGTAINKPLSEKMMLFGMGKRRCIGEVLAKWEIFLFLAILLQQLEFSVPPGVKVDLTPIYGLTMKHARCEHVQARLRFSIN
Chain of Cytochrome P450 2C19 (Homo sapiens) (P33261 whole entry, looked up): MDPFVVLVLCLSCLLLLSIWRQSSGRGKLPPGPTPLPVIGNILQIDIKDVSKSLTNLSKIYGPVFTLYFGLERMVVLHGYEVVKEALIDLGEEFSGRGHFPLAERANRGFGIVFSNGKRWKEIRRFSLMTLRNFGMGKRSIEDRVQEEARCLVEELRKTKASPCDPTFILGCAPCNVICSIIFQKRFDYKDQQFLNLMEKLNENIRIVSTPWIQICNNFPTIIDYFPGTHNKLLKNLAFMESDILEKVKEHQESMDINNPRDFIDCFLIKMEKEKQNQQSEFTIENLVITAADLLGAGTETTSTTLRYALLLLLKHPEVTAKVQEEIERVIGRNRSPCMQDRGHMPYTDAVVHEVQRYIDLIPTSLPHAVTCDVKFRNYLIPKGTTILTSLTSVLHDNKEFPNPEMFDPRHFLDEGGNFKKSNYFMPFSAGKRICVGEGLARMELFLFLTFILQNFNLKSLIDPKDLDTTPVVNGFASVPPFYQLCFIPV
Chain of Cytochrome P450 2D6 (Homo sapiens) (P10635 whole entry, looked up): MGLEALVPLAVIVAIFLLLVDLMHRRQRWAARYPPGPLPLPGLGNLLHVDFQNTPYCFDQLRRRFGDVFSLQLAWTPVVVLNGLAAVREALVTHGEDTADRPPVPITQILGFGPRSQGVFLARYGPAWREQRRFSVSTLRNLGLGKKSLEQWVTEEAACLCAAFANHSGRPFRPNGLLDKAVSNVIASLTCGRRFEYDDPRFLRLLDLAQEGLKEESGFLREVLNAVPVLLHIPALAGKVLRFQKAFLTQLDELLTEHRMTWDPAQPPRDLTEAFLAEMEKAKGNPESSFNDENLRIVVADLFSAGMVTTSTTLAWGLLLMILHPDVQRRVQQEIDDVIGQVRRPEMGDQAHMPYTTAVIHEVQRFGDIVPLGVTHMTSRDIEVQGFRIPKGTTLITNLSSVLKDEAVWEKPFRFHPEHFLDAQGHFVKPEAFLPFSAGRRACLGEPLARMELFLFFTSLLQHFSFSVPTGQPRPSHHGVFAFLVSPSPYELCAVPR

`CN(C)CCCN1c2ccc(O)cc2Sc2ccc(Cl)cc21`: the Potency is 9.49 µM (active) in experiment [1]; 0.631 µM (active) in experiment [2]; over 46 µM in experiment [4]; over 9.22 µM in experiment [5]; 0.126 µM (active) in [8]. Also, the activity, negative = inhibition in experiment [3] is 18.9%. The Potency entry in experiment [6] and in experiment [7] was “inactive” throughout.

Take `CN(C)CCCn1c2c3ccccc3ccc2c2oc(=O)c3ccccc3c21`: the Potency is over 11.4 µM in experiment [1]; 0.316 µM (active) in experiment [2]; over 46 µM in experiment [4]; over 9.22 µM in experiment [5]; 1.26 µM (active) in experiment [8]. Besides, the activity change, negative = inhibition in experiment [9] was -13.6%. In addition, the Potency entry in experiment [6] and in experiment [7] was “inactive” throughout.

For `O=[N+]([O-])c1ccc(S(=O)(=O)Cc2ccccc2)c2nonc12`, the Potency in experiment [1] was over 11.4 µM; in [4], over 46 µM; in [5] it was over 9.22 µM; in experiment [10], 0.316 µM (active); in [11], 3.16 µM (active). The activity change, negative = inhibition in [2] was -5.3% [at 2.29 µM]. Also, the activity, negative = inhibition in [3] was -2.97%. Besides, the Potency result in experiment [6] and in experiment [7] was “inactive” throughout.

In the case of `C[C@@]12CC[C@@H]3[C@@H](CC[C@H]4C[C@@H](O)CC[C@]43C)[C@H]1CC[C@@H]2c1cc(C(F)(F)F)n[nH]1`, the Potency in experiment [1] was over 11.4 µM; in experiment [2], 3.98 µM (active); in [4] it was over 46 µM; in experiment [5], over 9.22 µM. In addition, the activity, negative = inhibition in experiment [3] is 16.7%. In addition, the Potency entry in experiment [6] and in [7] was “inactive” throughout.

With `O=C1c2ccccc2C(O)(O)[C@@]1(O)[C@]1(O)C(=O)c2ccccc2C1(O)O`, the Potency in [1] was over 11.4 µM; in experiment [4] it was over 46 µM; in [5], over 9.22 µM. Besides, the values for the activity change, negative = inhibition in experiment [2], in experiment [9] and in [12] were -7.5% [at 2.29 µM], -0.902% and 11.5% [at 11.4 µM], respectively. Further, the Potency result in experiment [6], in [10] and in experiment [11] was “inactive” throughout.

Turning to `O=C1C(Cl)=C(Sc2nnc3c4ccccc4c4ccccc4c3n2)C(=O)c2ccccc21`, the Potency in experiment [1] was over 11.4 µM; in experiment [2], 0.398 µM (active); in experiment [4] it was over 46 µM; in experiment [5] it was over 9.22 µM; in experiment [11], 1.58 µM (active). Moreover, in experiment [3], the activity, negative = inhibition is -24.6%. Also, the Potency result in [6], in [7] and in experiment [13] was “inactive” in each case.

As to `CN(C)C[C@H]1CCC2=C(C1=O)C(c1ccc(Cl)c(Cl)c1)C1=C(CC[C@H](CN(C)C)C1=O)O2`, the Potency in [1] is over 11.4 µM; in experiment [4] it was over 46 µM; in [5], over 9.22 µM; in [12], 0.398 µM (active). For the same compound, the activity change, negative = inhibition in experiment [2] is -2% [at 2.29 µM]. For the same compound, the activity, negative = inhibition in [3] was 13.6%. Moreover, the Potency entry in experiment [6], in [7] and in [13] was “inactive” in each case.

`CCC1=C(C[C@H]2NCCc3ccccc32)C[C@@H]2c3cc(OC)c(OC)cc3CCN2C1`: the figures for the Potency in experiment [1], in experiment [4] and in [5] were over 11.4 µM, over 46 µM and over 9.22 µM, respectively. The Potency entry in experiment [2], in [6] and in experiment [7] was “inactive” throughout. Moreover, the activity, negative = inhibition in experiment [3] was -23.5%.
